Among all 5,500 compounds or so, about 2,000 (36%) were called active. Another 18% or so got no clear call; they are omitted. Cut-off read from the data, not from the text of the source: active = normalized growth mostly below about 0.91 (no sharp cut-off); inconclusive = no clear call, values can overlap the other calls; inactive = mostly above about 0.92. Some of the results follow.
Test: chemical genetic growth profiling, strain panel (AID 1159580);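 note: tested at 20 µM; growth read once vehicle control cultures reached saturation at 30 °C; 1 = growth at the plate median or of vehicle wells; lower values mean less growth of the strain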
Settings: growth OD
[1] = S. cerevisiae deletion strains, locus YCL061C, strain MRC1, active compounds read low
[2] = S. cerevisiae deletion strains, locus YHR030C, strain SLT2, active compounds read low
[3] = S. cerevisiae deletion strains, locus YJL187C, strain SWE1, active compounds read low

Measured: normalized growth

CCOc1ccc2nc3cc(N)ccc3c(N)c2c1
inactive: S. cerevisiae deletion strains, locus YBR171W, strain sec66, active compounds read low 1.07 | S. cerevisiae deletion strains, locus YDL005C, strain med2, active compounds read low 0.981 | S. cerevisiae deletion strains, locus YDR001C, strain nth1, active compounds read low 0.94 | S. cerevisiae deletion strains, locus YDR137W, strain rgp1, active compounds read low 0.985 | S. cerevisiae deletion strains, locus YDR159W, strain sac3, active compounds read low 1.06 | S. cerevisiae deletion strains, locus YDR334W, strain swr1, active compounds read low 1.03 | S. cerevisiae deletion strains, locus YDR392W, strain spt3, active compounds read low 0.803 | S. cerevisiae deletion strains, locus YEL061C, strain CIN8 (second series), active compounds read low 0.997 | S. cerevisiae deletion strains, locus YER111C, strain swi4, active compounds read low 0.987 | S. cerevisiae deletion strains, locus YGL167C, strain pmr1, active compounds read low 1.03 | S. cerevisiae deletion strains, locus YGL240W, strain doc1, active compounds read low 1.06 | [2] 0.967 | S. cerevisiae deletion strains, locus YHR079C, strain IRE1, active compounds read low 0.89 | S. cerevisiae deletion strains, locus YJL095W, strain BCK1, active compounds read low 0.935 | S. cerevisiae deletion strains, locus YJL115W, strain asf1, active compounds read low 0.987 | S. cerevisiae deletion strains, locus YJL154C, strain vps35, active compounds read low 0.97 | S. cerevisiae deletion strains, locus YJR066W, strain TOR1, active compounds read low 0.851 | S. cerevisiae deletion strains, locus YLR113W, strain HOG1, active compounds read low 0.961 | S. cerevisiae deletion strains, locus YLR262C, strain YPT6 (second series), active compounds read low 0.891 | S. cerevisiae deletion strains, locus YLR357W, strain rsc2, active compounds read low 1.09 | S. cerevisiae deletion strains, locus YMR125W, strain sto1, active compounds read low 0.892 | S. cerevisiae deletion strains, locus YNL183C, strain NPR1, active compounds read low 0.875 | S. cerevisiae deletion strains, locus YNL322C, strain KRE1 (second series), active compounds read low 1 | S. cerevisiae deletion strains, locus YNR049C, strain mso1, active compounds read low 1 | S. cerevisiae deletion strains, locus YOR231W, strain MKK1, active compounds read low 0.901 | S. cerevisiae deletion strains, locus YPL256C, strain CLN2, active compounds read low 1.03
active: S. cerevisiae deletion strains, locus YAL021C, strain ccr4, active compounds read low 0.749 | S. cerevisiae deletion strains, locus YAL026C, strain drs2, active compounds read low 0.607 | S. cerevisiae deletion strains, locus YAL030W, strain snc1, active compounds read low 0.63 | S. cerevisiae deletion strains, locus YBL061C, strain skt5, active compounds read low 0.745 | S. cerevisiae deletion strains, locus YBR009C, strain hhf1, active compounds read low 0.353 | S. cerevisiae deletion strains, locus YBR023C, strain chs3, active compounds read low 0.721 | S. cerevisiae deletion strains, locus YBR231C, strain swc5, active compounds read low 0.702 | S. cerevisiae deletion strains, locus YBR279W, strain paf1, active compounds read low 0.51 | S. cerevisiae deletion strains, locus YCL011C, strain gbp2, active compounds read low 0.447 | S. cerevisiae deletion strains, locus YCL016C, strain dcc1, active compounds read low 0.462 | [1] 0.846 | S. cerevisiae deletion strains, locus YCL069W, strain vba3, active compounds read low 0.834 | S. cerevisiae deletion strains, locus YCR088W, strain abp1, active compounds read low 0.695 | S. cerevisiae deletion strains, locus YDL040C, strain nat1, active compounds read low 0.779 | S. cerevisiae deletion strains, locus YDR069C, strain doa4, active compounds read low 0.696 | S. cerevisiae deletion strains, locus YDR195W, strain ref2 0.823 | S. cerevisiae deletion strains, locus YDR297W, strain sur2, active compounds read low 0.705 | S. cerevisiae deletion strains, locus YDR335W, strain msn5, active compounds read low 0.907 | S. cerevisiae deletion strains, locus YEL003W, strain gim4, active compounds read low 0.534 | S. cerevisiae deletion strains, locus YEL037C, strain rad23, active compounds read low 0.785 | S. cerevisiae deletion strains, locus YER015W, strain faa2, active compounds read low 0.641 | S. cerevisiae deletion strains, locus YER016W, strain bim1, active compounds read low 0.679 | S. cerevisiae deletion strains, locus YER155C, strain BEM2 (second series), active compounds read low 0.856 | S. cerevisiae deletion strains, locus YFR010W, strain ubp6, active compounds read low 0.683 | S. cerevisiae deletion strains, locus YGL173C, strain kem1, active compounds read low 0.677 | S. cerevisiae deletion strains, locus YGL227W, strain vid30, active compounds read low 0.754 | S. cerevisiae deletion strains, locus YGL253W, strain hxk2, active compounds read low 0.761 | S. cerevisiae deletion strains, locus YHR013C, strain ard1, active compounds read low 0.747 | S. cerevisiae deletion strains, locus YHR027C, strain rpn1, active compounds read low 0.618 | S. cerevisiae deletion strains, locus YHR142W, strain chs7, active compounds read low 0.801 | S. cerevisiae deletion strains, locus YJL092W, strain hpr5, active compounds read low 0.803 | S. cerevisiae deletion strains, locus YJL095W, strain BCK1 (second series), active compounds read low 0.785 | S. cerevisiae deletion strains, locus YJL129C, strain trk1, active compounds read low 0.648 | S. cerevisiae deletion strains, locus YJL164C, strain tpk1, active compounds read low 0.379 | S. cerevisiae deletion strains, locus YJL166W, strain qcr8, active compounds read low 0.583 | [3] 0.846 | S. cerevisiae deletion strains, locus YKL160W, strain elf1, active compounds read low 0.733 | S. cerevisiae deletion strains, locus YKR026C, strain gcn3, active compounds read low 0.864 | S. cerevisiae deletion strains, locus YKR091W, strain srl3, active compounds read low 0.875 | S. cerevisiae deletion strains, locus YLL001W, strain dnm1, active compounds read low 0.662 | S. cerevisiae deletion strains, locus YLL026W, active compounds read low 0.508 | S. cerevisiae deletion strains, locus YLL041C, strain sdh2, active compounds read low 0.863 | S. cerevisiae deletion strains, locus YLR027C, strain aat2, active compounds read low 0.481 | S. cerevisiae deletion strains, locus YLR221C, strain rsa3, active compounds read low 0.541 | S. cerevisiae deletion strains, locus YLR258W, strain gsy2, active compounds read low 0.529 | S. cerevisiae deletion strains, locus YLR320W, strain mms22, active compounds read low 0.742 | S. cerevisiae deletion strains, locus YLR342W, strain FKS1, active compounds read low 0.866 | S. cerevisiae deletion strains, locus YLR370C, strain arc18, active compounds read low 0.704 | S. cerevisiae deletion strains, locus YLR384C, strain iki3, active compounds read low 0.85 | S. cerevisiae deletion strains, locus YML120C, strain ndi1, active compounds read low 0.252 | S. cerevisiae deletion strains, locus YMR058W, strain fet3, active compounds read low 0.587 | S. cerevisiae deletion strains, locus YMR129W, active compounds read low 0.659 | S. cerevisiae deletion strains, locus YMR205C, strain PFK2, active compounds read low 0.751 | S. cerevisiae deletion strains, locus YMR231W, strain pep5, active compounds read low 0.883 | S. cerevisiae deletion strains, locus YNL071W, strain lat1, active compounds read low 0.909 | S. cerevisiae deletion strains, locus YNL209W, strain ssb2, active compounds read low 0.53 | S. cerevisiae deletion strains, locus YNL248C, strain rpa49, active compounds read low 0.827 | S. cerevisiae deletion strains, locus YOR001W, strain rrp6, active compounds read low 0.365 | S. cerevisiae deletion strains, locus YOR070C, strain gyp1, active compounds read low 0.607 | S. cerevisiae deletion strains, locus YOR080W, strain dia2, active compounds read low 0.876 | S. cerevisiae deletion strains, locus YOR083W, strain WHI5, active compounds read low 0.58 | S. cerevisiae deletion strains, locus YOR106W, strain vam3, active compounds read low 0.489 | S. cerevisiae deletion strains, locus YOR265W, strain rbl2, active compounds read low 0.61 | S. cerevisiae deletion strains, locus YOR270C, strain vph1, active compounds read low 0.707 | S. cerevisiae deletion strains, locus YOR290C, strain snf2, active compounds read low 0.441 | S. cerevisiae deletion strains, locus YPL051W, strain arl3, active compounds read low 0.653 | S. cerevisiae deletion strains, locus YPL078C, strain atp4, active compounds read low 0.813 | S. cerevisiae deletion strains, locus YPL106C, strain sse1, active compounds read low 0.719 | S. cerevisiae deletion strains, locus YPL240C, strain hsp82, active compounds read low 0.623

COc1ccc(C(=O)CN2CCN(c3cc(C)nc4ccccc34)CC2)cc1
inactive: S. cerevisiae deletion strains, locus YAL013W, strain DEP1, active compounds read low 1.01 | S. cerevisiae deletion strains, locus YBR229C, strain ROT2, active compounds read low 1.01 | [1] 1 | S. cerevisiae deletion strains, locus YDL101C, strain DUN1, active compounds read low 0.968 | S. cerevisiae deletion strains, locus YDL134C, strain PPH21, active compounds read low 0.994 | S. cerevisiae deletion strains, locus YDR150W, strain NUM1, active compounds read low 0.982 | S. cerevisiae deletion strains, locus YEL061C, strain CIN8, active compounds read low 0.979 | S. cerevisiae deletion strains, locus YGR078C, strain PAC10, active compounds read low 1 | [2] 0.905 | S. cerevisiae deletion strains, locus YHR087W, strain rtc3, active compounds read low 0.994 | [3] 1 | S. cerevisiae deletion strains, locus YJR043C, strain POL32, active compounds read low 1 | S. cerevisiae deletion strains, locus YJR075W, strain HOC1, active compounds read low 1.01 | S. cerevisiae deletion strains, locus YLR039C, strain RIC1, active compounds read low 0.956 | S. cerevisiae deletion strains, locus YLR058C, strain SHM2 (second series), active compounds read low 1.01 | S. cerevisiae deletion strains, locus YLR085C, strain ARP6, active compounds read low 0.987 | S. cerevisiae deletion strains, locus YLR262C, strain YPT6, active compounds read low 0.942 | S. cerevisiae deletion strains, locus YML094W, strain GIM5, active compounds read low 0.957 | S. cerevisiae deletion strains, locus YMR219W, strain ESC1, active compounds read low 0.997 | S. cerevisiae deletion strains, locus YMR263W, strain SAP30, active compounds read low 1.04 | S. cerevisiae deletion strains, locus YMR307W, strain GAS1, active compounds read low 1.09 | S. cerevisiae deletion strains, locus YNL153C, strain GIM3, active compounds read low 1.01 | S. cerevisiae deletion strains, locus YNL298W, strain CLA4 (second series), active compounds read low 0.975 | S. cerevisiae deletion strains, locus YNL322C, strain KRE1, active compounds read low 0.998 | S. cerevisiae deletion strains, locus YNR030W, strain Alg12, active compounds read low 0.994 | S. cerevisiae deletion strains, locus YOL006C, strain TOP1, active compounds read low 0.995 | S. cerevisiae deletion strains, locus YPL055C, strain LGE1, active compounds read low 1.01 | S. cerevisiae deletion strains, locus YPL241C, strain CIN2, active compounds read low 1.05 | S. cerevisiae deletion strains, locus YPR135W, strain CTF4, active compounds read low 0.944 | S. cerevisiae strains, strain wild type, active compounds read low 1
